# Test results as given in PubChem BioAssay AID2685 (National Center for Advancing Translational Sciences (NCATS), 2010).
# Among all 320,000 compounds or so, about 2,100 (0.66%) were called active. Another 53% or so got no clear call; they are omitted. Calls follow the shape of the dose curve; as a rule, active = well fitted inhibition curve with a large enough effect in the signal ratio, with a control signal flat (not every such curve was filed as active); inconclusive = small, poorly fitted or top-dose-only effect, or effect the other way, or a change in a side signal; inactive = flat fitted curve, though single readings scatter; the % refers to the signal ratio. This excerpt belongs to a sample that is enriched for actives.
# Assay: qHTS Assay for Lipid Storage Modulators in Drosophila S3 Cells;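 as to cell number change: cells counted by Cell Tracker Red CMTPX staining in the red channel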; as to lipid storage change, negative = inhibition: % is scaled to controls: 0 for no effect and ±100 for the full control effect
# Conditions: BODIPY lipid droplet fluorescence, 18-24 h, cells fed with added oleic acid; cell number change: measured here: cell count max response; series mostly up to 46.1 µM; lipid storage change, negative = inhibition: at the top concentration
# Method in brief: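 Drosophila S3 cells got compounds at several concentrations plus oleic acid (400 uM solution). Laser-scanning cytometry with 488 nm excitation read lipid droplets at 500-530 nm and cells at 575-640 nm. Percent activity was relative to 20 uM Triacsin C.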
# Potency is read from the fitted curve at half-maximal effect.
Structure (SMILES),Potency,cell number change,"lipid storage change, negative = inhibition",outcome
O=C(N/N=C/c1cccnc1)c1ccc(NC(=O)c2ccc(Cl)cc2)cc1,0.13 µM (active),0.451%,,
CCC(C)(C)n1nnnc1C(c1ccccc1)N1CCN(C2CCCC2)CC1 (configuration not stated),,-10.2%,,inactive
Cc1cc(C)n2nc(C(=O)NNC(=O)c3ccc(Cl)cc3)nc2n1,18.4 µM (active),-28%,,
c1ccc(CSc2nnc(-c3ccco3)o2)cc1,,29.7%,21.4% (inactive),
COc1ccc(/C=C(\C#N)c2nc3ccc(C)cc3[nH]2)cc1Oc1ccc(C(F)(F)F)cc1[N+](=O)[O-],8.2 µM (active),,,
O=C(CN(Cc1ccccc1)C(=O)CCC(=O)Nc1nccs1)NCc1ccccc1,,-17.1%,-11.3% (inactive),
COc1cccc(C(=O)Nc2nnc(S(=O)(=O)N3CCCC3)s2)c1,4.11 µM (active),-14.5%,,
O=C(CSc1nnnn1C1CCCCC1)Nc1ccc(F)cc1,,-9.49%,,inactive
O=S(=O)(/N=C(\c1ccccc1F)N1CCCCC1)c1ccccc1,,-0.464%,-4.68% (inactive),
COc1ccc(CNC(=O)C(c2cccc(C)c2)N(C(=O)c2csnn2)C2CC2)cc1 (configuration not stated),2.06 µM (active),16.2%,,
CCCCNC(=O)/C(C#N)=C/c1cccnc1,20.6 µM (active),,,
O=C(COc1ccccc1)NCC1CCCO1 (configuration not stated),,-0.966%,0.414% (inactive),
COc1ccc(O)c(-c2cc(-c3ccccc3Cl)[nH]n2)c1,3.66 µM (active),-20.4%,,
O=C(Nc1ccc(CN2CCOCC2)cc1)c1ccc(-c2cccc([N+](=O)[O-])c2)o1,8.2 µM (active),-29.5%,,
O=C(O)C1C2C=CC(O2)C1C(=O)Nc1ccc(S(=O)(=O)N2CCc3ccccc32)cc1 (configuration not stated),,-9.33%,18.4% (inactive),
CCCCn1nnc(NC(=O)c2sc3cc(Cl)ccc3c2Cl)n1,,-11.4%,14.6% (inactive),
CCOC(=O)C(=NC(C)CC)NNc1cccc(C(F)(F)F)c1 (configuration not stated),,0.302%,-2.64% (inactive),
CCOc1cc(/C=C/C(=O)O)ccc1OCc1ccccc1,,8.37%,1.96% (inactive),
COc1ccccc1NS(=O)(=O)c1ccc2oc(=S)[nH]c2c1,,9.13%,0.324% (inactive),
CCOc1ccc(CCNC(=O)c2sc3nc4n(c(=O)c3c2C)CCC4)cc1,,17.9%,-17.7% (inactive),
CCC1CN(C(=O)N2CCC(C(=O)NCc3ccccc3OC)CC2)c2ccccc2O1 (configuration not stated),,16.5%,-7.34% (inactive),
Cc1ccc(NC(=O)c2cccc(C(F)(F)F)c2)cc1NC(=O)c1[nH]cnc1C(N)=O,0.517 µM (active),-5.2%,,
COc1ccc(-c2csc(Nc3ccccc3)[n+]2CC(O)c2ccc([N+](=O)[O-])cc2)cc1 (configuration not stated),,-3.41%,-0.0678% (inactive),
Cc1ccccc1C(=O)N1CCN(c2ccc(NC(=O)c3cccnc3)cc2)CC1,,24.6%,-0.627% (inactive),
CCc1ccc(N2CC(C(=O)Nc3nc4ccc(S(C)(=O)=O)cc4s3)CC2=O)cc1 (configuration not stated),2.31 µM (active),-21.1%,,

Structure (SMILES),Potency,cell number change,"lipid storage change, negative = inhibition",outcome
NS(=O)(=O)c1ccc(CNC(=O)c2cc(=O)c3cc(Cl)ccc3o2)cc1,,-18%,-0.959% (inactive),
CCOc1ccc(NC(=S)N2CCC(c3nc4ccccc4[nH]3)CC2)cc1,,0.472%,-3.34% (inactive),
COc1ccc(N(C(=O)Cn2nnc(-c3ccc(F)cc3)n2)C(C)C(=O)NC2CCCC2)cc1 (configuration not stated),1.3 µM (active),10.5%,,
CCOc1ccc(CN2CCC(=O)NC2=O)cc1,,-4.82%,-8.2% (inactive),
CCCNC(=O)c1ccc(N2CCC3(CC2)CC(c2ccccc2)=NO3)c(NC(=O)c2ccco2)c1,5.17 µM (active),-21.9%,,
CC(=O)Nc1cccc(/C(C)=N/NC(=O)c2ccc(NS(=O)(=O)c3cccs3)cc2)c1,,10.3%,-1.63% (inactive),
Cc1cc(C)c(S(=O)(=O)N2CCN(S(=O)(=O)N3CCOCC3)CC2)c(C)c1,,9.13%,,inactive
N#Cc1ccc(OCC(=O)N/N=C/C2CC=CCC2)cc1 (configuration not stated),,18.8%,-10.4% (inactive),
COc1ccc(-c2nc(=S)[nH][nH]2)cc1,,-14.6%,2.02% (inactive),
Cc1cc(C)cc(NC(=O)N2CCC(NC(=O)c3ccccc3C)CC2)c1,,4.64%,0.091% (inactive),
Cc1ccc(C)c(S(=O)(=O)Nc2ccc(C(=O)NCC(c3ccco3)N3CCCCC3)cc2)c1 (configuration not stated),,16%,-6.69% (inactive),
COc1ccc(CCNS(=O)(=O)c2ccc([N+](=O)[O-])cc2)cc1OC,,0.785%,23.7% (inactive),
CCC1CCCCN1CCCNC(=O)CCC(=O)N1CCOc2ccccc21 (configuration not stated),,10.7%,-28.6% (inactive),
CCOC(=O)Cc1csc(NC(=S)NC(=O)c2ccc(C)cc2)n1,,12.7%,8.49% (inactive),
O=S(=O)(NC1CCCC1)c1ccc(S(=O)(=O)NC2CCCC2)cc1,,5.07%,11.9% (inactive),
Cc1nnc(N/N=C/c2ccco2)n1N,,-14%,-2.72% (inactive),
Cc1ccc(NC(=O)CS(=O)CC(=O)NCCCc2ccccc2)cc1Cl (configuration not stated),,,-6.88% (inactive),
O=C(CN1C(=O)c2ccccc2C1=O)Nc1ccccc1C(=O)NC1CCCCCC1,,2.31%,,inactive
Cc1ccc(SCC(=O)OCc2csc(CC(=O)Nc3ccccc3C)n2)cc1C,,-3.61%,12.3% (inactive),
CCCCC1CCC(C(=O)N(C)CC(=O)Nc2cccc(OC)c2)CC1 (configuration not stated),,-0.846%,1.23% (inactive),
Cc1ccccc1CSCCNC(=O)CSCc1ccc([N+](=O)[O-])cc1,,-11.7%,13% (inactive),
O=C(COC(=O)c1cc(Cl)ccc1Cl)NCCN1C(=O)CSC1=O,,-6.51%,9.78% (inactive),
N#C/C(=C\c1c(N2CCC(C(N)=O)CC2)nc2ccccn2c1=O)C(=O)NC1CCCCC1,0.164 µM (active),-18.3%,,
CC(C)CNC(=O)CSc1nnc(-c2ccccn2)n1Cc1ccccc1,,-1.23%,0.755% (inactive),
Cc1cc(C)cc(N2CC(C)(C)C2=O)c1,,,-16.4% (inactive),

Structure (SMILES),Potency,cell number change,"lipid storage change, negative = inhibition",outcome
CC1(OC(=O)C2CCCC2)C(=O)C=C2C=C(c3ccsc3)N(CCCCO)C=C2C1=O (configuration not stated),,-2.75%,-0.0639% (inactive),
COC(=O)[C@@]1(Cc2ccc(OC)cc2)[C@H]2c3cc(C(=O)N4CCCC4)n(CCSCCO)c3C[C@H]2CN1C(=O)c1ccccc1,,0.624%,2.21% (inactive),
COC(=O)c1c(NC(=O)c2ccco2)sc2c1CCC2,,3.65%,0.361% (inactive),
O=C(Nc1ccc(Oc2ncnc3cc(Cl)ccc23)nc1)Nc1cccc(C(F)(F)F)c1,,-3.74%,,inactive
C=CCN1CC(=O)N2C(C)c3[nH]c4ccccc4c3C[C@H]2C1=O (some centres not stated),,1.11%,8.32% (inactive),
Cc1nn(-c2ccccc2)c(Cl)c1C(=O)N1CCN(c2ncnc3c2cnn3-c2ccccc2)CC1,7.31 µM (active),-25.9%,,
O=C(Nc1ccc(S(=O)(=O)N2CCCCC2)cc1)c1ccc(CN2CCc3ccccc3C2)cc1,18.4 µM (active),-10.9%,,
C=CCN(Cc1nc(-c2ccccc2)no1)C(=O)c1ccoc1C,,33.5%,-4.28% (inactive),
COc1ccc(C(CC(=O)O)NS(=O)(=O)c2ccc(C)cc2)cc1OC (configuration not stated),,-5.13%,-9.46% (inactive),
C=CCSc1nc(O)c(CC)c(=O)n1C(C)CC (configuration not stated),,-4.8%,2.71% (inactive),
CCOC(=O)C(O)(CC(=O)Nc1cc(F)ccc1C)C(F)(F)F (configuration not stated),,6.77%,7.55% (inactive),
O=C1NC(=S)N/C1=C\c1ccccc1OCc1ccc(C(=O)O)cc1,,-1.56%,-4.41% (inactive),
O=C1CCCN1CCNC(=S)Nc1ccccc1,,-13%,0.534% (inactive),
CC(C)(C)C1CCc2c(sc(NC(=O)CSc3nnc(-c4ccccc4)o3)c2C#N)C1 (configuration not stated),4.11 µM (active),-0.658%,,
O=C(NCCOc1ccccc1)C1CCCN1C(=O)c1cccs1 (configuration not stated),,-1.16%,-2.36% (inactive),
Cc1cccc(C(=O)Nc2ccc(C)c(OC(=O)c3cccc(C)c3)c2)c1,,-20.4%,0.347% (inactive),
COc1ccc(-n2nc(C(=O)NCC(=O)NCCCN3CCOCC3)c3ccccc3c2=O)cc1,,-8.11%,19.1% (inactive),
Cn1cc(/C=C/c2cc[n+](C)cc2)c2cc(F)ccc21,25.9 µM (active),5.37%,,
O=C(c1ccc(N2C(=O)C3CC=C(Cl)CC3C2=O)cc1)N1CCOCC1 (configuration not stated),,30%,-4.16% (inactive),
O=c1c2cc(Br)ccc2[nH]c(=S)n1Cc1ccccc1,,,,inactive
O=C(NCC(=O)N1CCN(c2ccccc2)CC1)c1ccco1,,1.29%,11.3% (inactive),
O=C(CSc1ncn[nH]1)Nc1cc(S(=O)(=O)N2CCCC2)ccc1Cl,,,,inactive
CCC(Sc1nc2ccccc2o1)C(=O)O (configuration not stated),,11.5%,1.03% (inactive),
Cc1ccc(CSCCNS(=O)(=O)c2ccc([N+](=O)[O-])cc2)cc1,,,,inactive
CC12CN(S(=O)(=O)c3ccccc3)CC(C)(CN(S(=O)(=O)c3ccccc3)C1)C2,,1.2%,1.31% (inactive),

Structure (SMILES),Potency,cell number change,"lipid storage change, negative = inhibition",outcome
Cc1cccc(OCc2cc(-c3ccccc3)no2)c1C,,19.4%,26% (inactive),
O=C(CCN1CCCCC1)Nc1ccccc1,,-23.3%,-20.5% (inactive),
O=C(NCc1ccccc1)c1onc(CSc2nc3ccccc3[nH]2)c1C(=O)NCc1ccccc1,14.6 µM (active),-26.6%,,
Cc1cc(NS(=O)(=O)c2c(C)[nH]c(=O)[nH]c2=O)ccc1Br,,,7.03% (inactive),
CC(C)C(=O)N=c1sc2cccc(F)c2n1C,,19.6%,21.4% (inactive),
CCOC(=O)N1CCN(CC(O)COc2ccccc2[N+](=O)[O-])CC1 (configuration not stated),,10.6%,12.5% (inactive),
CCCNC(=O)CSCc1nc(-c2ccc(SC)cc2)oc1C,,10.2%,6.01% (inactive),
CC1Oc2ccccc2C=C1/C=N/NC(=O)[C@@H](C)NC(=O)OC(C)(C)C (some centres not stated),,8.38%,5.39% (inactive),
CN(C)c1nc(NCc2ccccc2)nc(N/N=C/c2ccccc2F)n1,23.1 µM (active),,,
COCCN(C(=O)CCC(=O)Nc1nccs1)C(C(=O)NC(C)(C)C)c1ccc(F)cc1 (configuration not stated),,9.66%,-2.68% (inactive),
CCc1ccc(C(=O)c2cnc3ccc(OC)cc3c2N2CCN(CC)CC2)cc1,,-13.9%,-4.3% (inactive),
COC(=O)CN(n1cnnc1)S(=O)(=O)c1ccccc1Cl,,-1.98%,,inactive
COc1ccc(F)cc1S(=O)(=O)Nc1cccc(C(=O)O)c1,,,-6.3% (inactive),
O=C1CCN(Cc2ccccc2)CCN1CCO,,13.2%,-5.28% (inactive),
Cn1c(CNC(=O)c2ccc3c(c2)OCO3)nnc1SCC(=O)Nc1ccccc1F,,3.42%,,inactive
CC1=[N+](CC(=O)NC(C)(C)C)CCc2ccccc21,,-0.377%,-0.327% (inactive),
O=C(COC(=O)/C=C/c1cccc(F)c1)Nc1ncccn1,,-0.367%,,inactive
Cc1ccc2nc3sc(-c4nnc(-c5ccccc5[N+](=O)[O-])o4)c(N)c3cc2c1,,,,inactive
Cc1ccc(CC(CC(=O)NCCc2ccc3c(c2)OCO3)C(=O)O)cc1 (configuration not stated),,,-23.3% (inactive),
Cc1cc(C)c(-c2csc(NC(=O)/C=C/c3cccs3)n2)c(C)c1,16.4 µM (active),-27.5%,,
COc1ccc(C(=O)Nc2cc(OC)nc(OC)n2)cc1,,-3.14%,5.74% (inactive),
COC(=O)CC1NCCNC1=O (configuration not stated),0.0326 µM (active),-8.44%,,
